Records with an inconclusive call do not appear. Entries that show only a call come without a potency. Values without a mark were called inactive. The source made the active and inactive calls. Calls follow the shape of the full dose curve.
test: qHTS assay to identify small molecule agonists of the progesterone receptor (PR) signaling pathway - cell viability counter screen (AID 1346799); settings: PR-UAS-bla HEK293T viability, CellTiter-Glo luminescence, 16 h; series mostly up to 92.4 µM; also: nearly all actives have a fitted effect of over 45% in size
Excerpt: National Center for Advancing Translational Sciences [NCATS]
NIH Chemical Genomics Center [NCGC]
U.S. Environmental Protection Agency [EPA]
National Institutes of Environmental Health Sciences [NIEHS]
National Toxicology Program [NTP]
U.S. Food and Drug Administration [FDA]
Progesterone receptor (PR), a nuclear hormone receptor, plays an important role in development, metabolic homeostasis and reproduction. It is activated by the steroid hormone progesterone. Endocrine disrupting chemicals (EDCs) and their interactions with steroid hormone receptors like PR causes disruption of normal endocrine function. To identify the compounds that stimulate PR signaling, a PR-UAS-bla GripTite cell line i.e. PR-UAS-bla HEK293T (Invitrogen, Carlsbad, CA, USA) containing a beta-lactamase reporter gene under the control of an UAS response element was used to screen Tox21 10K compound library. The cytotoxicity of the Tox21 compound library against the PR-bla cell line was tested in parallel by measuring the cell viability using CellTiter-Glo assay in the same wells.
Tox21 Assay Protocol Summary:
PR-UAS-bla HEK293T cells were dispensed at 3,000 cells/5 uL of assay medium containing 2% charcoal stripped FBS per well into black wall/clear-bottom 1536-well plates using a Multidrop Combi (ThermoFisher Scientific, Waltham, MA) dispenser. After the assay plates were incubated at a 37C and 5% CO2 for 6 hr, 23 nL of compounds dissolved in DMSO, positive controls or DMSO only was transferred to the assay plate by a Pintool station (Kalypsys, San Diego, CA). The plates were incubated at 37C and 5% CO2 for 16 hr. Then 1 uL of LiveBLAzer B/G FRET substrate was added using a Flying Reagent Dispenser (FRD, Aurora Discovery, San Diego, CA), the plates were incubated at room temperature for 2 hours, and fluorescence intensity was measured by an Envision plate reader (PerkinElmer, Shelton, CT). For cell viability readout that measures cytotoxicity, 4 uL/well of CellTiter-Glo reagent was added into the assay plates using a FRD. After 30 min incubation at room temperature, the luminescence intensity in the plates was measured using a ViewLux (PerkinElmer) plate reader.
Potency is read from the fitted curve at half-maximal effect.

Row | SMILES | Potency | activity change, negative = cytotoxicity
1 | O=c1c(O)c(O)c1=O | inactive | –
2 | CCCCCC(CC)OC(=O)CCCOc1ccc(Cl)cc1Cl (stereo not given) | inactive | –
3 | NC[C@H]1O[C@H](O[C@H]2[C@H](O)[C@@H](O[C@H]3O[C@H](CO)[C@@H](O)[C@H](N)[C@H]3O)[C@H](N)C[C@@H]2N)[C@H](N)[C@@H](O)[C@@H]1O | – | 1.42% [at 19 µM]
4 | CCCCCCCC(=O)N(C)C | inactive | –
5 | CC(C)(C)OC(=O)c1ccccc1C(=O)O | inactive | –
6 | CCN1CCN(C(=O)N[C@@H](C(=O)N[C@@H]2C(=O)N3C(C(=O)O)=C(CSc4nnnn4C)CS[C@H]23)c2ccc(O)cc2)C(=O)C1=O | inactive | –
7 | N=C(N)N | inactive | –
8 | CC(C)(C)OC=O | inactive | –
9 | CC/C=C\CCCCCCCCCCOC(C)=O | inactive | –
10 | CC1(C)C(=O)C(C)(C)C1=O | inactive | –
11 | CCCCCCCCC1CO1 (stereo not given) | inactive | –
12 | CC[N+](C)(CC)CC | inactive | –
13 | CC(C)(C)C(=O)CC(=O)C(C)(C)C | inactive | –
14 | Cc1ccccc1OCC(=O)O | inactive | –
15 | Cc1ccc(S(=O)(=O)NC(=O)NN2CC3CCCC3C2)cc1 (stereo not given) | inactive | –
16 | C[C@@H]1CCC[C@H](C)N1CCCC(O)(c1ccccc1)c1ccccn1 (stereo not given in full) | inactive | –
17 | CC(=O)Nc1ccc(S(=O)(=O)Nc2cc(C)on2)cc1 | inactive | –
18 | CC(=O)OC/C=C(/C)CCC=C(C)C | inactive | –
19 | CCN1CCN(C(=O)N[C@@H](C(=O)N[C@@H]2C(=O)N3[C@@H]2SC(C)(C)[C@H]3C(=O)O)c2ccccc2)C(=O)C1=O | inactive | –
20 | CC(C)(C)c1ccc(C(=O)CCCCl)cc1 | inactive | –

Row | SMILES | Potency | activity change, negative = cytotoxicity
21 | Nc1cc(S(=O)(=O)O)ccc1O | inactive | –
22 | Clc1cc(Cl)c(Cl)c(Cl)c1Cl | inactive | –
23 | CCOCCOCCOC(C)=O | inactive | –
24 | CCOc1ccccc1OCCN[C@H](C)Cc1ccc(OC)c(S(N)(=O)=O)c1 | inactive | –
25 | COC(=O)c1ccc(NC(C)=O)cc1OC | inactive | –
26 | CCc1ncc(C)[nH]1 | inactive | –
27 | O=C(O)Cc1c(Cl)ccc(Cl)c1Cl | inactive | –
28 | O=S(=O)(O)c1cc(I)c(O)c2ncccc12 | inactive | –
29 | O=Cc1ccccc1S(=O)(=O)O | inactive | –
30 | CCCCS | inactive | –
31 | NS(=O)(=O)c1cc2c(cc1C(F)(F)F)NCNS2(=O)=O | inactive | –
32 | CC(C)C(=O)Nc1cccc(C2CN3CCSC3=N2)c1 (stereo not given) | inactive | –
33 | COC(=O)c1ccc(C(=O)O)cc1 | inactive | –
34 | COc1cc(S(N)(=O)=O)cc(C(=O)O)c1OC | inactive | –
35 | CC[C@@]1(c2ccccc2)NC(=O)N(C)C1=O | inactive | –
36 | C[Si](C)(C)O[Si](O)(O)O | inactive | –
37 | CCN(CC)CC(=O)Oc1ccc(NC(C)=O)cc1 | inactive | –
38 | COC(=O)/C=C(\C)CCC=C(C)C | inactive | –
39 | CC(=O)c1c(C)cc(C(C)(C)C)cc1C | inactive | –
40 | Cc1ccc(O)c([N+](=O)[O-])c1 | 24.6 µM (active) | –

From PubChem BioAssay (Tox21)
